Measurements: PubChem BioAssay AID720519 (National Center for Advancing Translational Sciences (NCATS), 2013)
Records with an inconclusive call do not appear. Unmarked numbers belong to inactive results. The source made the active and inactive calls. Calls come from the whole dose curve; as a rule, active = well fitted activation curve with a large enough effect; inconclusive = small, poorly fitted or top-dose-only effect; inactive = flat fitted curve, though single readings scatter.

Assay: qHTS for Inhibitors of Cell Surface uPA Generation: Confirmatory Assay for Cherry-picked Compounds; for inhibition: 0% is about no effect
Conditions: cell surface uPA activity generation, qHTS confirmation; series mostly up to 115 µM; inhibition: at the top concentration
Outline: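 RAW 264.7 cells at 4000/well, incubated overnight, then treated with compounds. After 24 h at 37 C, viability was read by ATPlite luminescence. An increase in signal indicates blocked uPA-dependent LF entry.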
Potency is the fitted concentration of half-maximal effect.

| Compound | inhibition [%] | Potency |
| --- | --- | --- |
| Cn1c(CN2CCCC2)nc2cc(NC(=O)COc3ccccc3)ccc21 | -2.79 |  |
| COc1ccc(CCNC(=O)Cn2c(=O)n(-c3cc(F)ccc3F)c(=O)c3sccc32)cc1OC | -0.0942 |  |
| Cc1cc(/C=N/NC(=O)c2ccccc2F)c(C)n1-c1ccccc1 | -1.81 |  |
| Cc1cccc(NC(=O)C2CCCN(S(=O)(=O)c3ccc4[nH]c(=O)ccc4c3)C2)c1 (stereo not drawn) | -1.87 |  |
| COc1ccc2[nH]cc(S(=O)(=O)c3ccc(C(C)C)cc3)c(=O)c2c1 | 0.422 |  |
| COc1ccc(Cc2nnc(NC(=O)Nc3ccc(F)cc3)s2)cc1 | 10.6 |  |
| COc1ccc(C)cc1NC(=O)CSCc1cc(=O)n2c(C)csc2n1 | 0.197 |  |
| O=S(=O)(/N=C(/c1ccccc1)N1CCOCC1)c1ccc(F)cc1F | -0.111 |  |
| COc1cc(C(=O)Nc2nnc(C)s2)cc(OC)c1OC | -2.35 |  |
| CC(=O)Nc1c2c(nn1-c1cccc(C)c1)CSC2 | -0.352 |  |
| COc1cc(C2/C(=C(\O)c3ccc4c(c3)CC(C)O4)C(=O)C(=O)N2CC2CCCO2)cc(OC)c1OC (stereo not drawn) | -1.4 |  |
| Cc1ccc(/C=N/NC(=O)c2ccc3nc[nH]c3c2)s1 | -2.96 |  |
| Cc1ccc2oc(=O)c3cnn(CC(=O)Nc4ccccc4N4CCN(C)CC4)c3c2c1 |  | 9.27 µM (active) |
| Cc1cc(C)nc(N2N=C(C(F)(F)F)CC2=O)n1 | -2.08 |  |
| CCOC(=O)c1c(NC(=O)CC2SC(N)=NC2=O)sc2c1CCC(C)C2 (stereo not drawn) | -2.04 |  |
| COCCN1C(=O)C(=O)/C(=C(/O)c2ccc(S(=O)(=O)N3CCOCC3)cc2)C1c1cccc([N+](=O)[O-])c1 (stereo not drawn) | -1.81 |  |
| CC(C)(C)OC(=O)NCCCCCNC(=O)c1[nH]cnc1C(=O)Nc1ccc(Cl)cc1 | -1.98 |  |
| COc1ccc(CNCCC2(C(C)C)CCOC(C)(C)C2)cc1 (stereo not drawn) | -0.597 |  |
| COc1ccc(C(C(=O)NC2CCCC2)N(C(=O)c2ccoc2C)c2ccc(C)c(C)c2)cc1 (stereo not drawn) | -3.02 |  |
| Cc1nc2nc(C)c(NS(=O)(=O)c3ccc(Cl)cc3)c(=O)n2[nH]1 | -2.34 |  |
| CC(=O)Oc1ccccc1C(=O)Nc1ccccc1C(=O)N1CCCC1 | -1.4 |  |
| c1ccc(C2[C@H]3CN(Cc4cccnc4)[C@H](c4ccccc4)C34CC2(c2ccccc2)C4)cc1 (stereo partly drawn) | 2.4 |  |
| Fc1ccc(CNc2ccccn2)cc1 | -1.78 |  |
